The text below walks through data of PubChem BioAssay AID463212 (Sanford-Burnham Center for Chemical Genomics, 2010).

The structures appear in SMILES notation. The campaign covered roughly 330,000 compounds. About 4,400 (1.3%) were called active. Shown is part of a subset that was picked to be rich in actives. Values without a mark were called inactive.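 How the source made its calls: active means growth inhibition of the mutant yeast at or above 50%; inactive means the rest.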

The assay can be described thus: growth inhibitors of tim23-1 mutant yeast, primary screen, luminescence, uHTS (AID 463212).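 Further: temperature-sensitive mutant grown at 25 °C; plate controls were DMSO-treated mutant yeast for no effect and medium wells lacking yeast for full effect.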 Conditions: S. cerevisiae tim23-1 growth, BacTiter-Glo luminescence, 24 h; at 20 µM; active compounds read high.
`CCOC(=O)c1ccc(NC(=O)c2cccnc2)cc1`: the inhibition is 13.2%. Regarding `CCc1ccc(NC(=O)NC(C)c2ccc3c(c2)OCO3)cc1` (configuration not stated), the inhibition is 22.5%. For the compound `O=C(COC(=O)C1CCCO1)Nc1nc(-c2ccc(F)cc2)cs1` (configuration not stated), the inhibition is 11.2%. On to `CC(C)(C)c1ccc(Oc2ccc(N)cc2)cc1`, for which the inhibition was 60.7% (active).

As to `Cc1cc(C)c(-c2c(O)c3ccccc3n(C)c2=O)c(C)c1`, the inhibition was 4.89%. Under `O=C(N[C@@H]1C/C=C\C[C@@H](CC(=O)N(CCO)Cc2ccccc2)C(=O)N[C@H](Cc2ccccc2)COC1=O)OCC1c2ccccc2-c2ccccc21` stands 22.7%.

On to `Cc1ccccc1NC(=O)COc1cccc2c1CCNC2=O`, for which the inhibition is 12.3%.

On to `CCOC(=O)c1c(NC(=O)CCl)sc(C(=O)N(CC)CC)c1C`, for which the inhibition was 5.96%.

Take `Cc1ccc2nc(SCC(=O)N3CC(C)OC(C)C3)nc(=O)n2c1` (configuration not stated): the inhibition is 10.2%. With `O=C(CSc1nnnn1C1CCCC1)N1CCCCC1` the figure was 4.13%; with `O=C(c1cc2ccccc2o1)N1CCN(Cc2ccccc2)CC1`, 12.6%; with `CC(=O)Oc1ccc2c(c1)C(=O)c1ccccc1C2=O`, 50.2% (active). Under `COc1ccc(N(CC(=O)NC2CCCCC2)S(=O)(=O)c2c(C)[nH]c(=O)[nH]c2=O)cc1` stands 6.85%; under `CN(C(=O)CC(NC(=O)c1ccccc1)(c1ccccc1)c1ccccc1)c1ccccc1`, 51.5% (active).

As for `Cc1ccc(/C(N)=N/OC(=O)COc2ccc(Cl)c(C)c2)cc1`, the inhibition was 24.2%.

For the compound `CC(C)C[C@H](NC(=O)NCCc1ccc(Cl)cc1)C(=O)O`, the inhibition was 9.43%.

With `COc1cc(OC)c(C(=S)N2CCCC2)cc1OC`, the inhibition is 11.7%. With `O=C(Nc1nnc(SCc2c(Cl)cccc2Cl)s1)c1cccc([N+](=O)[O-])c1` the figure was -8.16%; with `CCCCOc1ccc(CON(C(C)=O)C(C)=O)cc1Cl`, 27%. With `O=C(/C=C/c1ccc(Cl)cc1Cl)c1cccnc1` the figure was 31.1%; with `CCc1ccc(NC(=O)CS(=O)CC(=O)N2CCN(c3ccccc3F)CC2)cc1` (configuration not stated), -23.1%; with `Nc1ccccc1SC(C[N+](=O)[O-])c1ccccc1` (configuration not stated), 81.4% (active). With `CCN(CC(=O)Nc1ccc(OC)cc1)C(=O)c1ccc(=O)n(Cc2ccccc2)n1` the figure was 7.12%; with `Cc1[nH]c2ccccc2c1/C=C(/C#N)C(=O)NC(C)C`, 10.2%. As to `Cc1cccc(C)c1NC(=O)C(c1ccccc1)N1CC(=O)Nc2ccccc21` (configuration not stated), the inhibition is 21.3%. With `O=C1CC(C(F)(F)C(F)(F)C(F)(F)C(F)(F)F)=Nc2ccccc2N1`, the inhibition was 15.9%. As to `CN(C)/N=C/c1cn(-c2ccccc2)nc1-c1cccnc1`, the inhibition was 50.3% (active). With `CC(C)[C@H](NC(=O)OCc1ccccc1)C(=O)OCc1ccccc1` the figure was 16%. Under `COc1ccc(OCCn2ccnc2C)cc1` stands -7.96%; under `CSC(=S)N/N=C/c1c[nH]c2ccccc12`, 63.2% (active); under `O=C(CNc1cccc(S(=O)(=O)N2CCCCC2)c1)Nc1ccccc1F`, 14.8%. With `CNS(=O)(=O)c1cnccc1N1CCN(c2cccc(C)c2)CC1` the figure was 0.287%; with `COC(=O)c1ccc2c(C(C)(C)O)c(C(C)(C)O)[nH]c2c1`, 5.76%; with `Cc1ccc(Cn2nnc3c(=O)[nH]c(C4CCN(S(=O)(=O)/C=C/c5ccccc5)CC4)nc32)cc1`, 17.8%.

Regarding `C/C(=N\NC(=S)NCc1ccccc1)c1ccc(Cl)cc1`, the inhibition is 56% (active). Turning to `C#CCN1C(=O)C(O)(CC(=O)c2cc(OC)ccc2OC)c2ccccc21` (configuration not stated), the inhibition is 30%. On to `CC(OC(=O)CCCc1c[nH]c2ccccc12)C(=O)Nc1ccc(S(N)(=O)=O)cc1` (configuration not stated), for which the inhibition is 11.1%. In the case of `CNC(=O)COc1ccc(S(=O)(=O)Nc2ccccc2)cc1`, the inhibition is 8.77%. With `COc1ccc(NC(=O)Nc2cccc3cccnc23)cc1`, the inhibition was 58.6% (active).

In the case of `COc1ccc(N2C(=O)CC(Sc3n[nH]c(-c4ccc(C)cc4)n3)C2=O)cc1` (configuration not stated), the inhibition was 28.8%.

With `COc1cc2c(C(=O)N(C)c3cc(Cl)ccc3OC)cn(C)c(=O)c2cc1OC`, the inhibition is 10%. With `O=C(c1cc(-c2ccc(O)cc2)on1)N1CCOCC1` the figure was 12.7%.

Turning to `CC(C)(C)c1ccc(C(=O)N2CCN(CCNC(=O)C(=O)Nc3ccc(F)cc3)CC2)cc1`, the inhibition was 16.2%.

Turning to `O=C(NC1CC2CCCC(C1)N2C(=O)N1CCCCC1)C1CCCCC1` (configuration not stated), the inhibition was 19.4%. Under `CSc1ccccc1NC(=O)c1cc(C2CC2)on1` stands 15.5%; under `COc1ccc(OC)c(S(=O)(=O)n2c([N+](=O)[O-])cnc2C)c1`, 12.9%. Turning to `Cc1ccc(-n2c(=O)c(C#N)cc3c(=O)n4ccccc4nc32)cc1C`, the inhibition is -9.74%. On to `CC(=O)c1ccccc1NC(=O)C1CC(=O)N(c2ccc3c(c2)OCCO3)C1` (configuration not stated), for which the inhibition was 14.1%. As to `Cc1ccccc1Nc1nc(-c2cccnc2)cs1`, the inhibition is 33.4%.

As for `Cc1ccccc1-n1nc(SCC(=O)O)sc1=S`, the inhibition is -2.14%.

`N/C(=N\OC(=O)CCC1CCCCC1)c1ccccn1`: the inhibition was 30.2%. Under `COc1cccc(CN2C(=O)CCC2(C)C(=O)NC2CCCCCC2)c1` (configuration not stated) stands -1.86%; under `Cc1ccc(C(C(=O)NCC2CCCO2)N(C(=O)c2snc(C(N)=O)c2N)c2ccc(C(C)C)cc2)o1` (configuration not stated), 32.2%; under `O=C(Nc1cccc(F)c1)NC1CCCCCCC1`, 50.3% (active). Turning to `COc1ccc(CNC(=O)CCn2cccc2)cc1`, the inhibition is 6.47%. For `Cc1ccc2c(c1)c1ncnc(N3CCc4ccccc4C3)c1n2C`, the inhibition is 51% (active). For the compound `Oc1c(CN2CCCC2)cc(COCc2ccccc2)c2cccnc12`, the inhibition was 12.2%. Take `CCc1ccc2oc(-c3ccc(N)cc3)nc2c1`: the inhibition is 65.6% (active).

Turning to `O=C(Nc1ccccc1)c1ccc2c(c1)OCCCO2`, the inhibition is 51% (active). With `CC(C)(C)c1ccc(CN2C(=O)c3ccccc3S2(=O)=O)cc1`, the inhibition was 22.3%.

As to `Cc1nn(C)c(C)c1CN(C(=O)CCc1nnc(Cc2c[nH]c3ccccc23)o1)C(C)C`, the inhibition was 20.5%. Turning to `COc1ccc(C(=O)COC(=O)CN2C(=O)C3CC=CCC3C2=O)c(OC)c1` (configuration not stated), the inhibition is 12.1%.

In general, inhibition refers to the change of the read-out against control, counted positive when it falls.
